# Only a selection was taken, and the strongest signals are over-represented in it overall.
# B1: Epa1-NP-mutant-Y228W (Candida glabrata), Q6VBJ0 (protein)
# chain: MILNPALFLNKCVCIYTTLILLLLTNGGYATSSNDISLASKDPTTFPLGCSPDITTPKKGLSMELYSYDFRKKGSYPCWDAAYLDPNYPRTGYKSHRLLAKVDGVTGNINFYYHATKGCTPQLGHLPASYNYPKPLTMTNFTMLLYGYFRPKVTGFHTFTISADDLLFVNFGAGNAFDCCRRDSSADHFGNYQAYAIWGSKTAKDELTVHLDAGVYYPIRLFYNNREWDGALSFTFKTESNENTVSDFSEYFFSLDDTEEGCPGLISYDSSCASVKTSKIIGIDYHTETPNENLVPITKTIYHLGIPCTGTTTTPLCGSGFYDPLANKCVTINTSSTSSVTKTTSHTTSKEVSFHSSISSQKTLIPKSIPSPYGPIKSQSIPTEMETSSEISSSEYAFSDVISTPSHSPYTKKHSSLNSSSYTSTVIHSLTSYSISQGIFSTSLSEQNITSKSSTDKFSTATSMSNNITQSSIIISQFSTNNENYTTTSMHTSSDKISTETLNNSISTTTSILFSNSSTILKNNTTIISSDKDTHYHPVNPTIVCSTNKTEIICASITQPSISNSNNHWSSSVLKFNSTTVRSTLPSSAGSNETSINVPFSSSTESNTSTSSTSTSNSKMVRSTLPSSAGSNETSISVPFSSSTESNTSTSSTSTSNSKMVRSTLPSSAGSNETSINVPFSSSTESNTSTSSTSTSNSKTVRSTPFSSAGIIMTSLSQRNNKSASSYASSNSKCYNTADSCRKVHSTPSYLLTSSYTSEGVDYDCSLVSTKLKINDTNCVNNKHTTKSCLKTSVTTTIPTLEIKTARKSSSNTIGLHSYPTSSPNKSISSAPIIGYISSFKTIKTASPSYQTSDLTTITTITSLNNPGSTAVENTHESNDKSRKTSSNDISSKHSVIKETKDAVESSNKSHQTNTLKCSSIIIASSSHNSYESLGGTTLTLTLSKVYSPQNNDTLPFLEISEVNPSRTVLPESSKMMQYLTSTEERNKTARNTIATNIVSISTFHFEGEGNAIRMGYTQLLLMLIGIIVMNIGT
# Columns and labels:
# Assay in all cases: glycan array binding signal (z-score within array); higher = stronger binding
# Details in all cases: glycan notation: IUPAC condensed, linker removed; mutation: Y228W
# [1] = target: Gal(b1-4)GlcNAc(b1-3)Gal(b1-4)GlcNAc(b1-2)[Gal(b1-4)GlcNAc(b1-3)Gal(b1-4)GlcNAc(b1-6)]Man(a1-6)[Gal(b1-4)GlcNAc(b1-3)Gal(b1-4)GlcNAc(b1-2)Man(a1-3)]Man(b1-4)GlcNAc(b1-4)[Fuc(a1-6)]GlcNAc
# In short: (§1)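 Glycan array binding is given as a within-array Z-score, which can be read as non-binding when negative. The arrays, 3228 of them, came from the Consortium for Functional Glycomics database and were retained only where the protein sequence was available. Z-scores were averaged across arrays of the same protein sequence at different concentrations or buffers and across linkers.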
# [2] = target: Gal(b1-4)GlcNAc(b1-3)Gal(b1-4)GlcNAc(b1-3)Gal(b1-4)GlcNAc(b1-2)[Gal(b1-4)GlcNAc(b1-3)Gal(b1-4)GlcNAc(b1-3)Gal(b1-4)GlcNAc(b1-6)]Man(a1-6)[Gal(b1-4)GlcNAc(b1-3)Gal(b1-4)GlcNAc(b1-3)Gal(b1-4)GlcNAc(b1-2)Man(a1-3)]Man(b1-4)GlcNAc(b1-4)[Fuc(a1-6)]GlcNAc
# In short: as §1
# [3] = target: Gal(b1-4)GlcNAc(b1-3)Gal(b1-4)GlcNAc(b1-3)Gal(b1-4)GlcNAc(b1-3)Gal(b1-4)GlcNAc(b1-3)Gal(b1-4)GlcNAc(b1-2)Man(a1-3)[Gal(b1-4)GlcNAc(b1-3)Gal(b1-4)GlcNAc(b1-3)Gal(b1-4)GlcNAc(b1-3)Gal(b1-4)GlcNAc(b1-3)Gal(b1-4)GlcNAc(b1-2)Man(a1-6)]Man(b1-4)GlcNAc(b1-4)GlcNAc
# In short: as §1
# [4] = target: Gal(b1-4)GlcNAc(b1-6)[Gal(b1-3)]GalNAc
# In short: as §1
# [5] = target: Gal3S(b1-4)[Fuc(a1-3)]GlcNAc6S
# In short: as §1
# [6] = target: Gal6S(b1-3)GlcNAc6S
# In short: as §1
# [7] = target: Gal6S(b1-4)GlcNAc6S
# In short: as §1
# [8] = target: GalNAc(b1-4)GlcNAc(b1-3)GalNAc(b1-4)GlcNAc
# In short: as §1
# [9] = target: Glc(a1-4)Glc
# In short: as §1
# [10] = target: GlcA(b1-6)Gal
# In short: as §1
# [11] = target: GlcNAc(a1-3)Gal(b1-4)GlcNAc
# In short: as §1
# [12] = target: GlcNAc(b1-3)Gal
# In short: as §1
# [13] = target: GlcNAc(b1-4)Gal(b1-4)GlcNAc
# In short: as §1
# [14] = target: Man(a1-3)[Man(a1-6)]Man
# In short: as §1
# [15] = target: Man(a1-3)[Man(a1-6)]Man(a1-6)[Man(a1-3)]Man
# In short: as §1
# [16] = target: Neu5Ac(a2-3)Gal(b1-3)GalNAc6S
# In short: as §1
# [17] = target: Neu5Ac(a2-3)Gal(b1-3)GlcNAc(b1-2)Man(a1-3)[Neu5Ac(a2-3)Gal(b1-3)GlcNAc(b1-2)Man(a1-6)]Man(b1-4)GlcNAc(b1-4)GlcNAc
# In short: as §1
# [18] = target: Neu5Ac(a2-3)Gal(b1-3)[Fuc(a1-4)]GlcNAc(b1-3)Gal(b1-4)[Fuc(a1-3)]GlcNAc
# In short: as §1
# [19] = target: Neu5Ac(a2-3)Gal(b1-4)GlcNAc(b1-3)Gal(b1-4)[Fuc(a1-3)]GlcNAc
# In short: as §1
# [20] = target: Neu5Ac(a2-3)Gal(b1-4)[Fuc(a1-3)]GlcNAc(b1-3)Gal
# In short: as §1
# [21] = target: Neu5Ac(a2-3)[GalNAc(b1-4)]Gal(b1-4)GlcNAc
# In short: as §1
# [22] = target: Neu5Ac(a2-6)Gal(b1-4)GlcNAc(b1-2)Man(a1-3)[Gal(b1-4)GlcNAc(b1-2)Man(a1-6)]Man(b1-4)GlcNAc(b1-4)GlcNAc
# In short: as §1
# [23] = target: Neu5Ac(a2-6)Gal(b1-4)GlcNAc(b1-2)Man(a1-3)[Man(a1-6)]Man(b1-4)GlcNAc(b1-4)GlcNAc
# In short: as §1
# [24] = target: Neu5Ac(a2-6)Gal(b1-4)GlcNAc(b1-2)Man(a1-3)[Neu5Ac(a2-6)Gal(b1-4)GlcNAc(b1-2)Man(a1-6)]Man(b1-4)GlcNAc(b1-4)[Fuc(a1-6)]GlcNAc
# In short: as §1
# [25] = target: Neu5Ac(a2-6)Gal(b1-4)GlcNAc(b1-2)Man(a1-6)[Gal(b1-4)GlcNAc(b1-2)Man(a1-3)]Man(b1-4)GlcNAc(b1-4)GlcNAc
# In short: as §1
# [26] = target: Neu5Ac(a2-6)GalNAc(b1-4)GlcNAc6S
# In short: as §1
# [27] = target: Neu5Ac(a2-8)Neu5Ac
# In short: as §1
# [28] = target: Neu5Gc(a2-3)Gal(b1-4)GlcNAc
# In short: as §1
# [29] = target: Neu5Gc(a2-8)Neu5Gc(a2-3)Gal(b1-4)GlcNAc(b1-3)Gal(b1-4)GlcNAc
# In short: as §1
binder,measurement,setting,value
B1,glycan array binding signal (z-score),[1],2.98
same,glycan array binding signal (z-score),[2],3.05
same,glycan array binding signal (z-score),[3],1.78
same,glycan array binding signal (z-score),[4],2.77
same,glycan array binding signal (z-score),[5],-0.015
same,glycan array binding signal (z-score),[6],0.205
same,glycan array binding signal (z-score),[7],3.63
same,glycan array binding signal (z-score),[8],-0.329
same,glycan array binding signal (z-score),[9],-0.29
same,glycan array binding signal (z-score),[10],0.341
same,glycan array binding signal (z-score),[11],-0.131
same,glycan array binding signal (z-score),[12],-0.421
same,glycan array binding signal (z-score),[13],-0.126
same,glycan array binding signal (z-score),[14],-0.183
same,glycan array binding signal (z-score),[15],-0.095
same,glycan array binding signal (z-score),[16],-0.312
same,glycan array binding signal (z-score),[17],-0.117
same,glycan array binding signal (z-score),[18],0.021
same,glycan array binding signal (z-score),[19],-0.295
same,glycan array binding signal (z-score),[20],-0.343
same,glycan array binding signal (z-score),[21],-0.228
same,glycan array binding signal (z-score),[22],-0.285
same,glycan array binding signal (z-score),[23],0.235
same,glycan array binding signal (z-score),[24],-0.238
same,glycan array binding signal (z-score),[25],-0.14
same,glycan array binding signal (z-score),[26],-0.172
same,glycan array binding signal (z-score),[27],-0.272
same,glycan array binding signal (z-score),[28],-0.19
same,glycan array binding signal (z-score),[29],-0.388

# — the supplement of paper PMC8728848
